Experimental data reported in PubChem BioAssay (NCATS).
“And” between values parts separate entries of the source, which are not always exact repeats. Equal values may be shown once. Inconclusive results are not listed. The source made the active and inactive calls. Unless noted, calls come from the whole dose curve; as a rule, active = well fitted curve in the direction sought with a large enough effect; inconclusive = small, poorly fitted or top-dose-only effect, or another doubt; inactive = no such curve, though single readings can be large; an effect the other way counts as inactive or inconclusive.

What was measured:
[1] = Cell Viability - MRC5 (AID 434; calls by dose curve;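 note: potency is the fitted concentration of half-maximal effect; potency reflects cytotoxicity seen as loss of intracellular ATP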); conditions: MRC5 lung fibroblast viability, qHTS
In short: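 MRC5 normal human lung fibroblasts, 1500 cells/well, exposed to compound for 40 hr at 37 C. Cellular ATP was read by CellTiter-Glo luminescence; data normalized to DMSO and 100 uM tamoxifen, with AC50 from Hill fits.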

[2] = Cellular Toxicity (caspase-3) HepG2 (AID 654); conditions: HepG2 caspase-3 activation, luminescence; series mostly up to 92.2 µM;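 note: cells exposed to compound for 16 hours before reading; 0% = DMSO alone and 100% = caspase signal from 100 µM tamoxifen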
In short: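 qHTS, HepG2, 1500 cells/well, complete medium; cpd 16 h 37 °C; Caspase-Glo 3/7, 20 min RT; lum. Norm: DMSO vs 100 uM tamoxifen; AC50 Hill fit.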

[3] = Cellular Toxicity (caspase-3) HUV-EC-C (AID 656); conditions: HUV-EC-C cells, caspase-3 activation (apoptosis); series mostly up to 92.2 µM
In short: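 Luminescent caspase-3/7 activation (aminoluciferin substrate cleavage) in HUV-EC-C cells after 16 hr compound exposure, 37°C. Signal normalized to DMSO basal and 100 uM tamoxifen as 100%; AC50 from concentration-response fitted with the Hill equation.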

[4] = Cellular Toxicity (caspase-3) SHSY5Y (AID 657); conditions: SH-SY5Y caspase-3 activation; series mostly up to 91.7 µM
In short: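 Luminescent caspase-3/7 readout (aminoluciferin release) in SH-SY5Y cells after 16 h compound exposure in complete medium. Activity scaled between DMSO basal and 10 uM staurosporine as 100%; concentration-response fitted to Hill equation for AC50.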

[5] = Cellular Toxicity (caspase-3) BJ (AID 658); conditions: BJ fibroblasts, luminescence; Potency: caspase-3 activation; series mostly up to 91.7 µM
In short: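 BJ human foreskin fibroblasts, 1000 cells/well, treated 16 hours at 37 °C in complete medium; caspase 3/7 activity by Caspase-Glo luminescence after 1 hr at room temperature. Normalized to DMSO and 10 uM staurosporine; AC50 from Hill fits.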

[6] = Cellular Toxicity (caspase-3) MRC-5 (AID 659); conditions: MRC-5 cells, luminescence, normalized: DMSO 0%, 10 µM staurosporine 100%; series mostly up to 91.7 µM
In short: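 MRC-5 human normal lung fibroblasts, 1500 cells/well, treated 16 h at 37 °C in complete medium. Caspase 3/7 measured by Caspase-Glo luminescence after 1 h at room temperature. Normalized to DMSO and 10 uM staurosporine; AC50 from Hill fit.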

[7] = Cellular Toxicity (caspase-3) Mesangial (AID 660); conditions: mesangial cells, normalized: DMSO 0%, 100 µM tamoxifen 100%; series mostly up to 91.7 µM;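 note: combined caspase 3 and 7 activity read by Caspase-Glo luminescence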
In short: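 Concentration-response qHTS: compound-induced rise in caspase 3/7 luminescence in human mesangial cells after 16 h, normalized to DMSO and 100 uM tamoxifen controls.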

[8] = Cellular Toxicity (caspase-3) SK-N-SH (AID 661); conditions: SK-N-SH caspase-3 activation, qHTS, DMSO as zero, staurosporine as full; series mostly up to 91.7 µM
In short: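 Caspase 3/7 activation is measured as a luminescence increase from aminoluciferin released by substrate cleavage in SK-N-SH cells after 16 hr compound treatment; values are AC50 from concentration-response curves.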

[9] = Cellular Toxicity (caspase-3) H-4-II-E (AID 663); conditions: H-4-II-E rat hepatoma; Potency: caspase-3 activation; series mostly up to 92.2 µM;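 note: cells exposed to compound for 16 hr before readout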
In short: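 Rat hepatoma H-4-II-E cells (1500/well) plated 5 hr, then exposed to compound titrations for 16 hr at 37 °C. Caspase-Glo 3/7 luminescence read after 20 min at RT; data normalized to DMSO and 100 uM tamoxifen, AC50 from Hill fits.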

[10] = Cellular Toxicity (caspase-3) Hek293 (AID 664); conditions: HEK293 caspase-3 activation, DMSO = 0%, 100 µM tamoxifen = 100%; at 92.2 µM (top of the series);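 note: cells exposed to compound for 16 h at 37 °C before readout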
In short: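 Activation of caspase-3/7 is measured as increased luminescence from cleaved peptide-aminoluciferin substrate in HEK293 cells treated 16 hours at 37 °C. AC50 values come from Hill-equation fits of concentration-response data.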

[11] = Cellular Toxicity (caspase-3) N2a (AID 665); conditions: N2a cells, luminescence, normalized: DMSO 0%, 10 µM staurosporine 100%; series mostly up to 92.2 µM;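 note: compound exposure lasted 16 h at 37 °C before readout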
In short: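 Plated mouse neuroblastoma N2a cells received titrated compounds for 16 h in complete medium. Caspase activity was then detected with a peptide-aminoluciferin luminescent reagent.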

[12] = Cellular Toxicity (caspase-3) Renal Proximal Tubule (AID 667); conditions: renal proximal tubule cells, primary cells freshly taken from rat; Potency: caspase-3 activation; series mostly up to 91.7 µM;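 note: cells exposed to compound for 16 hours at 37 °C before detection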
In short: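 Luminescent caspase 3/7 signal from peptide-aminoluciferin cleavage measures apoptosis in freshly isolated rat kidney proximal tubule cells after 16 h compound exposure. Concentration-response data are normalized to DMSO and 10 uM staurosporine, and AC50 values come from Hill equation fits.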

[13] = MultiTox-Fluor Cytotoxicity Assay - LYMP1-001 - Dead Cells (AID 946); conditions: LYMP1-001 lymphoblastoid cells, dead-cell protease fluorescence; series mostly up to 92.2 µM
In short: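 Seed 2500 LYMP1-001 cells/well, incubate 5 hr at 37 C; add compound, 16 hr at 37 C; add MultiTox-Fluor reagent, 60 min RT; read dead-cell fluorescence Ex/Em=485/520. Normalize to DMSO and 15 uM tetraoctylammonium bromide.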

[14] = MultiTox-Fluor Cytotoxicity Assay - LYMP1-003 - Dead Cells (AID 961); conditions: LYMP1-003 lymphoblastoid cells, dead-cell protease fluorescence; series mostly up to 92.2 µM; note: nearly all actives have a fitted effect of over 70% in size
In short: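 LYMP1-003 lymphoblastoid, 2500 cells/well, 5 hr settle then 16 hr cpd at 37 C; MultiTox-Fluor reagent 60 min RT; Ex/Em 485/520 dead-cell signal; norm. DMSO = 0%, 15 uM tetraoctylammonium bromide = 100%; Hill AC50.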

[15] = MultiTox-Fluor Cytotoxicity Assay - LYMP1-003 - Live Cells (AID 962); conditions: LYMP1-003 lymphoblastoid cells, MultiTox-Fluor live-cell protease fluorescence; series mostly up to 92.2 µM;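 note: 0% = DMSO only and full loss = 92 µM tetraoctylammonium bromide; cytotoxic hits lower the live-cell protease signal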
In short: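 Cells plated at 2500 per well and incubated 5 hr; compounds added and incubated 16 hr at 37 C; MultiTox-Fluor reagent added for 60 min at room temperature; fluorescence of liberated AFC measured at 405/510 nm.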

[16] = Cell Viability - LYMP1-003 - Assay at 24 hr (AID 963); conditions: LYMP1-003 lymphoblastoid cell viability; series mostly up to 92.2 µM;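 note: plate controls were DMSO only for no effect and tetraoctylammonium bromide positive control for full effect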
In short: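 Acute toxicity in LYMP1-003 lymphoblastoid cells: 24 hr compound treatment at 37 C, ATP measured with CellTiter-Glo after 30 min at room temperature. AC50 derived by fitting the Hill equation to qHTS titrations.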

[17] = Cell Viability - LYMP1-002 - Assay at 24 hr (AID 993); conditions: LYMP1-002 lymphoblastoid cells viability; series mostly up to 92.2 µM; note: % is set by controls: 0 for no effect and ±100 for the full control effect
In short: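 qHTS, LYMP1-002 lymphoblastoid, 24 h cpd, 37 C, CellTiter-Glo ATP luminescence; AC50 via Hill eq.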

[18] = qHTS Assay for Identification of Small Molecule Inducers of Hypoxia Response (AID 2120; active = well fitted curve in the direction sought with a large enough effect in the signal ratio, with a control signal flat, not every such curve was filed as active; the % refers to the signal ratio; note: 0% is about no effect); conditions: hypoxia response reporter cells, beta-lactamase ratio readout; series mostly up to 104 µM
In short: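 Induction of beta-lactamase reporter activity was measured in CellSensor HRE-bla ME-180 cells after 17 h compound treatment at 37 degrees C, using CCF4 substrate and the 460nm/530nm emission ratio to derive AC50 values.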

[19] = target: Peroxisome proliferator-activated receptor alpha (Homo sapiens) (UniProt Q07869); assay: qHTS assay for small molecule agonists of the peroxisome proliferator-activated receptor alpha (PPARalpha) signaling pathway (AID 651778); conditions: PathHunter PPARalpha complementation, chemiluminescence, 6 h; max response: stronger effect = higher value; note: % of control where 0% means no effect
Sequence of Peroxisome proliferator-activated receptor alpha (Homo sapiens) (Q07869 whole entry, looked up, the tested form may be a part): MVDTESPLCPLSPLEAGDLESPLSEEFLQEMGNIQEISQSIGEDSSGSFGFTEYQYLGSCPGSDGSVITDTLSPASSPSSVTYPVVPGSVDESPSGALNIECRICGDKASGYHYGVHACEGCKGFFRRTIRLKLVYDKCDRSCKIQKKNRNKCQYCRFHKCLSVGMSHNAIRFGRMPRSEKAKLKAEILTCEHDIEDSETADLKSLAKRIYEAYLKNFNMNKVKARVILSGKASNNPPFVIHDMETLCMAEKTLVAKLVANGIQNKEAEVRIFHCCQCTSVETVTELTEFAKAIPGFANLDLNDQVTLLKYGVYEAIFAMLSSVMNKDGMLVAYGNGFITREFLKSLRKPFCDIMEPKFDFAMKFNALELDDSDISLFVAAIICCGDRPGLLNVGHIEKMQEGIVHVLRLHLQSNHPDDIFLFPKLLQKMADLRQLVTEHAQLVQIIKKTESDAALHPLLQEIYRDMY
In short: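 Enzyme-fragment complementation assay in which ligand-bound PPARalpha translocates and forms an active enzyme that generates chemiluminescence. Cells were plated overnight, exposed to compound for 6 hr at 37 C, and then given detection reagent for 60 min at room temperature.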

[20] = qHTS assay for cell viability of the p53RE-bla HCT-116 cell line (AID 743292); conditions: p53RE-bla HCT-116 viability, ATP luminescence, 16 h; series mostly up to 95 µM; note: % is set by controls: 0 for no effect and ±100 for the full control effect; nearly all actives have a fitted effect of over 55% in size
In short: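 Quantitative high-throughput format: compounds in DMSO were pinned onto p53RE-bla HCT-116 cells (4,000/well) and incubated 16 h at 37 C. Total intracellular ATP, read by CellTiter-Glo luminescence, reflects viable cell number.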

CC(=O)c1ccc(Cl)c(Cl)c1Cl
inactive: Potency [1] > 92 µM | Potency [2] | Potency [3] | Potency [4] | Potency [5] | outcome [6] | outcome [7] | outcome [8] | Potency [9] | caspase-3 activation [10] 0.887% | outcome [11] | Potency [12] | Potency [13] | Potency [14] | Potency [15] | Potency [16] | Potency [17] | Potency [18] | max response [19] -0.114% | Potency [20]

O=[N+]([O-])c1ccccc1Nc1ccccc1
inactive: Potency [1] > 92 µM | Potency [2] | Potency [3] | Potency [4] | Potency [5] | outcome [6] | outcome [7] | outcome [8] | Potency [9] | caspase-3 activation [10] -0.0405% | outcome [11] | Potency [12] | Potency [13] | Potency [14] | Potency [15] | Potency [16] | Potency [17] | Potency [18] | max response [19] -0.358% | Potency [20]

Oc1c(Cl)cc(Cl)c(Cl)c1Cl
inactive: Potency [1] > 92 µM | Potency [2] | Potency [3] | Potency [4] | Potency [5] | outcome [6] | outcome [7] | outcome [8] | Potency [9] | caspase-3 activation [10] 1.49% | outcome [11] | Potency [12] | Potency [13] | Potency [14] | Potency [15] | Potency [16] | Potency [17] | Potency [18] | max response [19] 4.27% | Potency [20]

COc1ccc([N+](=O)[O-])cc1N
inactive: Potency [1] > 92 µM | Potency [2] | Potency [3] | Potency [4] | Potency [5] | outcome [6] | outcome [7] | outcome [8] | Potency [9] | caspase-3 activation [10] -2.76% | outcome [11] | Potency [12] | Potency [13] | Potency [14] | Potency [15] | Potency [16] | Potency [17] | Potency [18] | max response [19] -6.59% and -0.402% | Potency [20]

COc1ccc(C)cc1N
inactive: Potency [1] > 92 µM | Potency [2] | Potency [3] | Potency [4] | Potency [5] | outcome [6] | outcome [7] | outcome [8] | Potency [9] | caspase-3 activation [10] 0.602% | outcome [11] | Potency [12] | Potency [13] | Potency [14] | Potency [15] | Potency [16] | Potency [17] | Potency [18] | max response [19] -6.24% | Potency [20]

OCC(CBr)(CBr)CBr
inactive: Potency [1] > 92 µM | Potency [2] | Potency [3] | Potency [4] | Potency [5] | outcome [6] | outcome [7] | outcome [8] | Potency [9] | caspase-3 activation [10] 0.713% | outcome [11] | Potency [12] | Potency [13] | Potency [14] | Potency [15] | Potency [16] | Potency [17] | Potency [18] | max response [19] 1.63% | Potency [20]

Oc1ccc2c(c1)OCO2
inactive: Potency [1] > 92 µM | Potency [2] | Potency [3] | Potency [4] | Potency [5] | outcome [6] | outcome [7] | outcome [8] | Potency [9] | caspase-3 activation [10] -2.85% | outcome [11] | Potency [12] | Potency [13] | Potency [14] | Potency [15] | Potency [16] | Potency [17] | Potency [18] | max response [19] -2.87% | Potency [20]

c1c[nH]cn1
inactive: Potency [1] > 92 µM | Potency [2] | Potency [3] | Potency [4] | Potency [5] | outcome [6] | outcome [7] | outcome [8] | Potency [9] | caspase-3 activation [10] -0.608% | outcome [11] | Potency [12] | Potency [13] | Potency [14] | Potency [15] | Potency [16] | Potency [17] | Potency [18] | max response [19] -0.778% | Potency [20]

Cc1ccc2ccc3cccc4ccc1c2c34
inactive: Potency [1] > 92 µM | Potency [2] | Potency [3] | Potency [4] | Potency [5] | outcome [6] | outcome [7] | outcome [8] | Potency [9] | caspase-3 activation [10] 0.114% | outcome [11] | Potency [12] | Potency [13] | Potency [14] | Potency [15] | Potency [16] | Potency [17] | Potency [18] | max response [19] -2.03% | Potency [20]

c1ccc(SCCSc2ccccc2)cc1
inactive: Potency [1] > 92 µM | Potency [2] | Potency [3] | Potency [4] | Potency [5] | outcome [6] | outcome [7] | outcome [8] | Potency [9] | caspase-3 activation [10] 0.456% | outcome [11] | Potency [12] | Potency [13] | Potency [14] | Potency [15] | Potency [16] | Potency [17] | Potency [18] | max response [19] 2.97% | Potency [20]

O=[N+]([O-])c1cccc(I)c1
inactive: Potency [1] > 92 µM | Potency [2] | Potency [3] | Potency [4] | Potency [5] | outcome [6] | outcome [7] | outcome [8] | Potency [9] | caspase-3 activation [10] -1.61% | outcome [11] | Potency [12] | Potency [13] | Potency [14] | Potency [15] | Potency [16] | Potency [17] | Potency [18] | max response [19] -0.601% | Potency [20]
